Sampled rows, rich in hits. Any-hit rate of the full collection: about 28%.
CYP2C9 inh – human CYP2C9 inhibition | 96,000 tested, 20% active | CYP2C9 Supersomes, luciferin-H conversion, luminescence | AID 777 | P11712 | inhibition, % at 5 µM;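 active = blocking of liver enzyme CYP2C9 beyond about 50% at 5 µM, limit read from the data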
CYP2C19 activ – cytochrome P450 2C19 (human) activation | P33261 | recombinant CYP2C19, luciferin-H EGE luminescence; hits give high values; 0 = fully inhibited enzyme, 1 = untreated enzyme | activation factor at 5 µM | 96,000 tested, under 10 active;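 active = activation factor of at least 2 at 5 µM in the primary screen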;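 note: 0 = wells with 2.5 mM tranylcypromine and 1 = vehicle-only wells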
Mac1 fbg inh – CD11b/CD18-fibrinogen binding inhibition. K562 CD11b/CD18 adhesion to fibrinogen, ATPlite luminescence; Mn2+ added to activate the integrin. inhibition, % at 10 µM. 93,000 tested, 0.54% active. AID 1497;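 active = primary inhibition of 50% or more at 10 µM, then 40% or more on retest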
Target sequence (P05107 whole entry, looked up, other chains not shown): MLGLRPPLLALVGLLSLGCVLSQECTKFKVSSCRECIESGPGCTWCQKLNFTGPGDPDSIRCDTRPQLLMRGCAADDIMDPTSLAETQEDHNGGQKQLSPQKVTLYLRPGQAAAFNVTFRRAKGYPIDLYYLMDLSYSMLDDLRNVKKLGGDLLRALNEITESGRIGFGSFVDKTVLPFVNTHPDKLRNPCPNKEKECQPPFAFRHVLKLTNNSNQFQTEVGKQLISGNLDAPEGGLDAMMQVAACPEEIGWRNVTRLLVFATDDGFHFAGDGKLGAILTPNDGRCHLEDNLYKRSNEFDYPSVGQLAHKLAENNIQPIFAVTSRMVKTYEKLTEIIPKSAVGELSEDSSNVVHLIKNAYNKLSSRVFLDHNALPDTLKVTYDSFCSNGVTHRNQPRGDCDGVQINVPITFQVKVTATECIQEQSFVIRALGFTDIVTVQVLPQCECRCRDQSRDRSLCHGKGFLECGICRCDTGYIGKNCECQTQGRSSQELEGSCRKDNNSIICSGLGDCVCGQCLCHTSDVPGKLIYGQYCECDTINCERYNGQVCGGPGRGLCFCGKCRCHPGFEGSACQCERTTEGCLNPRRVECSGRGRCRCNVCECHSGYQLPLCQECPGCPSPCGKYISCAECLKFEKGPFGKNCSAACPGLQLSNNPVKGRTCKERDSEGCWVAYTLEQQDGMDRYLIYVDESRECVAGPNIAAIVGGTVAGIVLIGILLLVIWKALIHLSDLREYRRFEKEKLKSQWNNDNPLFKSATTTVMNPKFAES
Mac1 fbg enh – CD11b/CD18-fibrinogen binding enhancement. K562 CD11b/CD18 adhesion to fibrinogen, ATPlite luminescence. 93,000 tested, 0.07% active. P05107+P11215. activation, % at 10 µM. AID 1499;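 active = 10 µM primary screen giving 50% or more activity, confirmed by 40% or more on retest at that dose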
CYP2C19 inh – inhibitors of human CYP2C19; P33261; CYP2C19 Supersomes, luciferin-H EGE luminescence, 30 min; inhibition, % at 5 µM; 96,000 tested, 21% active;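 active = CYP2C19 inhibition above a set limit at 5 µM in the primary screen, cut at about 50% in these data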;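 note: plate controls were negative control wells for no effect and 2.5 mM tranylcypromine positive control for full effect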
CYP2C9 act – CYP2C9 (human) activation | P11712 | recombinant CYP2C9, luciferin-H conversion, luminescence; hits give high values; factor 1 = untreated enzyme, 0 = blocked | activation factor at 5 µM | 96,000 tested, 1.4% active | AID 1024;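 active = activation factor of 2 or more for CYP2C9 at a 5 µM dose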;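 note: 0 = sulfaphenazole-blocked wells and 1 = vehicle-only wells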
Numbers without * were called inactive.

Screening CCCCOC(=O)Nc1nc(CC(=O)OCC)cs1 returned CYP2C9 inh 82*, CYP2C19 activ 0.1, Mac1 fbg inh -10, Mac1 fbg enh 1, CYP2C19 inh 91* and CYP2C9 act 0.2.
Screening CCOC(=O)Nc1cc(OC)c(OC)cc1Cc1nccc2cc(OC)c(OC)cc12 returned CYP2C9 inh 62*, CYP2C19 activ 0.2, Mac1 fbg inh -13, Mac1 fbg enh -3, CYP2C19 inh 85* and CYP2C9 act 0.4.
`N#Cc1ccc(CSc2nnc(COc3ccccc3)n2-c2ccccc2)cc1` gave CYP2C9 inh 67*, CYP2C19 activ 0.2, Mac1 fbg inh 8, Mac1 fbg enh -2, CYP2C19 inh 76* and CYP2C9 act 0.3.
`CCOC(=O)c1nn(-c2ccc(C)cc2)cc1O` gave CYP2C9 inh 31, CYP2C19 activ 0.4, Mac1 fbg inh -49, Mac1 fbg enh -1, CYP2C19 inh 61* and CYP2C9 act 0.7.
`c1ccc(-c2nnc(CN3CCCc4ccccc43)o2)cc1` gave CYP2C9 inh 76*, CYP2C19 activ 0.2, Mac1 fbg inh 12, Mac1 fbg enh 1, CYP2C19 inh 78* and CYP2C9 act 0.2.
`[O-][n+]1c2c(c3c4non(O)c4ccc31)CCCC2` gave CYP2C9 inh 38, CYP2C19 activ 0.8, Mac1 fbg inh 96*, Mac1 fbg enh -6, CYP2C19 inh 22 and CYP2C9 act 0.6.
For Cc1cccn2c(=O)c(/C=C(\C#N)S(=O)(=O)c3ccccc3)c(N3CCN(C)CC3)nc12 the results were CYP2C9 inh 75*, CYP2C19 activ 1.1, Mac1 fbg inh 0, Mac1 fbg enh 0, CYP2C19 inh -10 and CYP2C9 act 0.2.
COc1ccc(C(=O)C(OC(=O)c2ccccc2Cl)c2ccccc2)cc1 (stereo unspecified) was read as Mac1 fbg inh -2 and Mac1 fbg enh 4.
`Cc1ccc(-c2c(C#N)c(N)nc3c2CCCCCC3)o1` gave CYP2C9 inh 22, CYP2C19 activ 0.8, Mac1 fbg inh 4, Mac1 fbg enh 0, CYP2C19 inh 18 and CYP2C9 act 0.8.
For COc1ccc(NC2=NCC(=O)N2Cc2cccs2)cc1 the results were CYP2C9 inh 28, CYP2C19 activ 0.6, CYP2C19 inh 37 and CYP2C9 act 0.7.
Screening c1ccc(Cc2nnc(-c3ccccc3)o2)cc1 returned CYP2C9 inh 2, CYP2C19 activ 0.5, Mac1 fbg inh 10, Mac1 fbg enh -1, CYP2C19 inh 52* and CYP2C9 act 1.
For CC(C)CN(Cc1c(O)ccc2c3c(c(=O)oc12)CCC3)CC(C)C the results were CYP2C9 inh 34, CYP2C19 activ 0.9, CYP2C19 inh 11 and CYP2C9 act 0.7.
`CCOC(=O)CSc1nnc(N)s1` gave CYP2C9 inh 15, CYP2C19 activ 0.9, Mac1 fbg inh -7, Mac1 fbg enh -1, CYP2C19 inh 12 and CYP2C9 act 0.9.
OCc1csc(=Nc2ccccc2)n1-c1ccccc1 was read as CYP2C9 inh -2, CYP2C19 activ 0.1, Mac1 fbg inh -14, Mac1 fbg enh -2, CYP2C19 inh 88* and CYP2C9 act 1.
For Fc1cc(F)c(F)c(SCCc2ccncc2)c1F the results were CYP2C9 inh 74*, CYP2C19 activ 0.2, Mac1 fbg inh -8, Mac1 fbg enh -2, CYP2C19 inh 81* and CYP2C9 act 0.3.
O=C(CCn1nnc2ccccc21)N1CCC(O)(c2cccc(F)c2)CC1 was read as CYP2C9 inh 52*, CYP2C19 activ 0.6, Mac1 fbg inh -5, Mac1 fbg enh 4, CYP2C19 inh 43 and CYP2C9 act 0.5.
O=C(Nc1cc(Cl)ccc1Oc1ccccc1)c1ccccc1F was read as Mac1 fbg inh 29 and Mac1 fbg enh 2.
For CC(C)CCN1CN(S(=O)(=O)c2cccs2)c2nc3ccccc3nc21 the results were CYP2C9 inh 14, CYP2C19 activ 0.9, Mac1 fbg inh -13, Mac1 fbg enh -1, CYP2C19 inh 12 and CYP2C9 act 0.9.
COC(=O)c1ccc(NS(=O)(=O)c2cccc3cccnc23)cc1 was read as CYP2C9 inh 8, CYP2C19 activ 1.1, Mac1 fbg inh -6, Mac1 fbg enh -3, CYP2C19 inh -5 and CYP2C9 act 0.9.
CC(NC(=O)CSc1nc(=O)cc(N)n1CCc1ccccc1)c1ccccc1 (stereo unspecified) was read as CYP2C9 inh 17, CYP2C19 activ 0.7, CYP2C19 inh 27 and CYP2C9 act 0.8.
`CCOC(=O)c1ccc(Nc2cc(C)nc(C)c2C(=O)OCC)cc1` gave CYP2C9 inh 52*, CYP2C19 activ 0.1, Mac1 fbg inh 3, Mac1 fbg enh 0, CYP2C19 inh 89* and CYP2C9 act 0.5.
Screening CN(C)CCNC(=O)Cn1nc(C(F)F)cc1C1CC1 returned CYP2C9 inh -1, CYP2C19 activ 1, Mac1 fbg inh -12, Mac1 fbg enh 0, CYP2C19 inh -1 and CYP2C9 act 1.
`CCn1cc(C2=NOC(C(=O)Nc3ccc4c(c3)OCO4)C2)c(C)n1` (stereo unspecified) gave CYP2C9 inh 45, CYP2C19 activ 1, Mac1 fbg inh 17, Mac1 fbg enh 0, CYP2C19 inh -4 and CYP2C9 act 0.6.
Screening Cc1ccc2nc(NCCO)nc(-c3ccccc3)c2c1 returned CYP2C9 inh 33, CYP2C19 activ 0.9, Mac1 fbg inh -9, Mac1 fbg enh -1, CYP2C19 inh 11 and CYP2C9 act 0.7.
For N#CCCN1CCN(S(=O)(=O)c2ccc(S(=O)(=O)NCc3ccccc3)cc2)CC1 the results were CYP2C9 inh 7, CYP2C19 activ 0.9, Mac1 fbg inh -21, Mac1 fbg enh -5, CYP2C19 inh 14 and CYP2C9 act 0.9.
For c1ccc(-c2cc(N3CCCCC3)ncn2)cc1 the results were CYP2C9 inh 21, CYP2C19 activ 0.1, Mac1 fbg inh -16, Mac1 fbg enh 2, CYP2C19 inh 87* and CYP2C9 act 0.8.
`CC1=C/C(=N\NC(=O)c2ccc(O)cc2)CC1` gave Mac1 fbg inh -13 and Mac1 fbg enh 1.
For COc1cc([C@H]2[C@@H]3CCCC[C@]3(O)CCN2CC(=O)Nc2ccc(C)cc2C)ccc1O the results were CYP2C9 inh 32, CYP2C19 activ 0.8, Mac1 fbg inh -11, Mac1 fbg enh -3, CYP2C19 inh 17 and CYP2C9 act 0.7.
